# Experimental data: PubChem BioAssay AID1508600 (Functional Genomics Laboratory (NCATS/FGL), 2020)
# Hit rate of the full screen: of about 53,000 sequences, about 3,700 (7%) were called active. This is one part of a sample in which actives are shown more often than they occur. A number with no mark means an inactive call.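 Rule for the calls: active = gene knockdowns whose robust z-score for IL-1 alpha signal is at least 2 or at most -2, so actives lie on both sides; inactive = the rest.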
# Test: Components of the Cytosolic LPS Sensing Pathway: Gene Identification via Genome-wide siRNA Screen;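 note: robust z of the log signal after scaling to non-targeting control siRNA wells of the plate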
# Conditions: RAW264.7 macrophages, IL-1a HTRF, actives lie on both sides, screened at 100 nM (by protocol), cells primed 5 h with Pam3CSK4 first
# Summary of the method: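 Mouse macrophage line RAW264.7 is transfected with siRNA (100 nM final), grown 48h, primed with TLR ligand Pam3CSK4 5 h and given intracellular LipidA 24 h. IL-1a in supernatant is read by HTRF and viability by luminescence.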
row,Sequence,z-score
1,GGAGAUCCUUAAGCUGUUGTT against Aen,-2.37 (active)
2,CGAUGUGACUAUUUGUUGATT against Snx11,0.425
3,GCGCAAAAGGACCUAUGAGTT against Rela,-0.342
4,GUUGUAUUUCUUUGUCCUCTT against Olfr1097,2.21 (active)
5,GGGAAUGAAAAGUCAAAAGTT against Stard7,-0.047
6,GGACUACGAAUACCCAUCGTT against Cck,-0.42
7,CGGGAUGACUACAAUCUGGTT against Ssbp3,-2.17 (active)
8,GGGUUGAUUAAAGUUUAACTT against Gsx2,1.4
9,GCGUAAAUCUCCACACUACTT against Vmn1r54,-1.57
10,GCCAAAUUGUCCCGGGCAUTT against Usp39,0.457
11,GGAUAAACAGCUGAAGGUGTT against Ccs,0.762
12,GGCUAAACUGAAGGAAUUCTT against Fkbp10,0.875
13,GGACAAAUCUUUGUUUAGCTT against Plscr3,-0.0965
14,GGACAAAAUUAGACCUUUGTT against Arf2,0.47
15,GCAUCCUGGCUUAUCCAUUTT against Hmgb1,-0.393
16,GGCUGAAAAAAGUGGAGAATT against Sh3bgr,2.12 (active)
17,GGCCGGAGCUUACGAUUUUTT against Camk2d,0.309
18,GCGGAAGUCGAAUCUGUCUTT against Aga,-1.45
19,GGAUCAAGGAGCAAGUGGUTT against B4galnt1,-1.7
20,GGGACCAAAGGAAACUUCATT against Eif2s3y,-0.14
21,GGCCAUUACCCAUGAGACUTT against Cd63,0.997
22,GGCUAACCACAUUUGCUUCTT against Zic4,0.759
23,GCUCUCUCUCAUUGAUCUCTT against Olfr697,-1.63

row,Sequence,z-score
1,GGGCUAAGUACCAAACUCATT against Ly6e,-1.71
2,GGACGUGACUCUCAUCAUCTT against Atp2b3,0.929
3,GGAACUAUCCAGUAGGUAGTT against Mill2,0.846
4,GGACCUUGGCCUUACACAATT against Astn2,2.29 (active)
5,GGCCUUCAACGAUUCAAUCTT against Olfr770,1.35
6,GGCUAUUAACAUCUCAGUUTT against Rhbdd1,0.0309
7,CCAAGCAUUCGAGUAUGUUTT against Ctsj,1.07
8,GGAGACUGGAGAGCAAAAUTT against Krt18,-1.44
9,GGGCAGUCCGUUUCUUAACTT against Kptn,0.815
10,GCGACCGUAUUGUCACUUGTT against Arpc1a,-0.465
11,CCACCAUGACUGCAAAUGUTT against Olfr1469,-0.817
12,GCUUUUCAGUCUCAUAGUGTT against Huwe1,0.468
13,AGAGCAAAAACUCGAGCACTT against Sox15,-0.253
14,GCCUCCUAUCCUGGGAAGATT against Prss3,2.54 (active)
15,GGAAAUUCAAAAAGUGUGUTT against Aplf,-2.25 (active)
16,GGAUGAUCAAGACAAGCAGTT against Nobox,-0.763
17,GGAUUUCAUCUGGUACCUGTT against Ceacam19,-0.0176
18,GGUUGUGCCAGAGGAGAUUTT against Scrib,0.963
19,GGACAUUUUUAUGCACAAUTT against Il1rl2,1.76
20,GUUAUUUGUAUGGUGAGAUTT against Hpcal1,-1.06
21,CGCAGAACGUGAACACCAATT against Smad3,-2.47 (active)
22,GGACCACUUGUAGUAUUUGTT against Map7d1,0.593
23,GCUCCGGAAAGUAAGCAGATT against Tnfrsf26,0.259

row,Sequence,z-score
1,GGAGAAAAGAGUUUGCCCGTT against Wfdc12,-0.329
2,GGCCAUGAAUCUUGUUGGGTT against Scg5,-0.684
3,GGGUUAAUCCCUAUCUCUUTT against Tfe3,0.419
4,CCUGUAGGUGGAAUAAACATT against Awat2,-2.28 (active)
5,GCCUAAGGGAGACUCUUUGTT against Ano7,-2.02 (active)
6,GGAAAGUAACUAAAGGCAATT against Arl8b,0.274
7,GGAUAAACGGACAGGCCCATT against Socs2,0.282
8,GGACAUCCAUUCAUGCUUUTT against Serpinb1b,-0.529
9,GCCGAGCUUUUGUGAGUAUTT against Rhobtb2,0.247
10,GGGAGCCAAAGUGAGAUUUTT against Azin2,0.736
11,GGGAAGAGUUGGAUCGAUCTT against Shkbp1,-0.0675
12,GCCGGCCAGAAUAUACAUUTT against Fndc10,0.415
13,GGAAUUCUUGAAGAUUCCCTT against Ptpn7,0.884
14,GGAGCUUUGAAGAGACUGGTT against Olfr117,-2.32 (active)
15,GGAUUCAGAAGCAGCAACATT against Nr1h2,-2.29 (active)
16,GGAGACACAUAGGUGUAAATT against H2-T23,0.458
17,GCAUUAUCUGUGAAAAUCCTT against En2,0.262
18,GGAUUCUCCUUUACCUUUGTT against B930095G15Rik,0.0151
19,GGGAUACCAUCUUUAUGGCTT against Vwa3b,-0.041
20,GGAGCAGAAUGAGAAGACUTT against Marchf8,2.16 (active)
21,GGAUCAAAAAAAAACUGGATT against Sinhcaf,1.19
22,GCUCACUAUGUAAAGAGAATT against Itpk1,0.807
